Compounds with a hit are over-represented: about 12% of the library has one in this group of screens.
G9a block = inhibitors of human histone lysine methyltransferase G9a; 8.8% of 350,000 active; G9a H3K9 monomethylation, AlphaScreen, 2 h; Potency, µM (doses to about 102 µM), for inactives: at the highest dose activity, negative = inhibition, usual class: inhibitors; further: on the % scale 0 is the no-effect control and ±100 the full control effect; nearly all actives have a fitted effect of over 75% in size
Target sequence (Q96KQ7 913-1193 limits assumed): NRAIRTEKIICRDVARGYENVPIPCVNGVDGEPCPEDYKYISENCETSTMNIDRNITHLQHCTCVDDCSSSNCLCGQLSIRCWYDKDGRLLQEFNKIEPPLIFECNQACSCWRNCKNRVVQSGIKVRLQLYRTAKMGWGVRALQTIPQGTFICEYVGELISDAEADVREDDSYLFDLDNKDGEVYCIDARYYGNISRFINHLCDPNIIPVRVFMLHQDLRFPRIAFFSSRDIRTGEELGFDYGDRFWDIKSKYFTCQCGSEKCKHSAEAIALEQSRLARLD
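Enzyme 20 nM + cpd, 15 min RT; add b-H3K9 pep 500 nM / SAM 20 uM; 2 h RT; anti-H3K9me1 Ab 0.5 ug/mL + SA donor / anti-rabbit acceptor beads 20 ug/mL each, 10 min; AlphaScreen read.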
BAZ2B block = blocks human BAZ2B | Q9UIF8 | AlphaScreen BAZ2B-H3K14Ac peptide displacement | Potency, µM (highest dose often 114 µM), inactives show top-dose activity change, negative = inhibition, hits mostly inhibitors | 4.4% of 360,000 active | AID 504333; further: on the % scale 0 is the no-effect control and ±100 the full control effect; nearly all actives have a fitted effect of over 60% in size
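BAZ2B (50 nM) with biotin-H3(5-23)K14Ac peptide (50 nM) in PBS pH 7.4, 0.01% Tween-20, preformed 30 min, then compound 30 min at room temperature; top concentration 110uM. AlphaScreen streptavidin donor/nickel chelate acceptor beads (10 ug/mL final), 20 min dark, signal read.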
Sfp inh = blocks B. subtilis Sfp PPTase activity; Q9F4F7; Biochemical Sfp PPTase activity, qHTS; Potency, µM, for the others: largest response in the series, negative = inhibition, most hits filed as inhibitors; 3.5% of 310,000 active;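 further: the enzyme is Sfp with the accession as filed and its product quenches rhodamine fluorescence; 0% = enzyme reaction without inhibitor and -100% = no enzyme wells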
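Fluorescence-quenching assay with 15 nM Sfp, 5 uM rhodamine-CoA and 12.5 uM BHQ-2-labelled ybbR peptide in pH 7.6 Hepes/MgCl2 buffer. Enzyme was pre-incubated with compound for 15 min at room temperature. Rate was taken from the 30-min fluorescence change (525/598 nm).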
HP1b chromo inh = blocks HP1-beta chromodomain binding to methylated histone tails; 0.56% of 390,000 active; AID 540317; AlphaScreen HP1-beta / biotin-H3K9me3 peptide binding; Potency, µM (titrated, usually from 114 µM), inactives show at the highest dose activity change, negative = inhibition, usual class: inhibitors; P83916; further: nearly all actives have a fitted effect of over 70% in size
Target sequence (P83916 whole entry, looked up): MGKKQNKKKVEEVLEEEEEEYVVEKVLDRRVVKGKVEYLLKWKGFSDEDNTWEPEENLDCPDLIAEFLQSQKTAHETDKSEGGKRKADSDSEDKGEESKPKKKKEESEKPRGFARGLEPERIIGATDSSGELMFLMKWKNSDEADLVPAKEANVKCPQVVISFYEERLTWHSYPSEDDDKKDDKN
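HP1-beta protein (50 nM final) preincubated 30 min at room temperature with biotinylated H3(1-18)K9me3 peptide (50 nM) in PBS pH 7.4, 0.01% Tween-20, then compound added for 30 min. AlphaScreen streptavidin donor/nickel chelate acceptor beads (10 ug/mL final), 30 min dark, luminescence read.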
JMJD2A Tudor inh = inhibitors of human JMJD2A Tudor domain; Potency, µM (top dose mostly 114 µM), for the others: at the highest dose activity change, negative = inhibition, most hits filed as inhibitors; 4.4% of 390,000 active; AlphaScreen JMJD2A-Tudor / H3K4me3 peptide binding; O75164; further: on the % scale 0 is the no-effect control and ±100 the full control effect; nearly all actives have a fitted effect of over 50% in size
TDP1 block = TDP1 (human) enzyme inhibition; 0.28% of 350,000 active; Q9NUW8; recombinant TDP1, AlphaScreen DNA substrate cleavage; Potency, µM (highest dose often 130 µM), without a hit: at the highest dose activity change, negative = inhibition, hits mostly inhibitors; further: on the % scale 0 is the no-effect control and ±100 the full control effect; nearly all actives have a fitted effect of over 40% in size
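E. coli-derived human Tdp1, 1 nM final. Cpd preinc 15 min RT; substrate 15 nM final, 5 min RT; AS bead mix 10 ug/ml final, 10 min RT. Signal loss = tyrosine-FITC cleavage. No-enzyme wells = max signal.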
* marks the source's active call; other numbers are inactive results; u = inconclusive; x = no result given; [ ] = dose if it differs, or a comment. The call rests on the fitted dose curve; in most records, active means well fitted curve in the direction sought with a large enough effect; inconclusive means small, poorly fitted or top-dose-only effect, or another doubt; inactive means no such curve, though single readings can be large; an effect the other way counts as inactive or inconclusive. Potency means the concentration at half of the fitted maximal effect.

SMILES	G9a block	BAZ2B block	Sfp inh	HP1b chromo inh	JMJD2A Tudor inh	TDP1 block
CNC(=S)N1CCN(c2ccc([N+](=O)[O-])cc2)CC1	8.0%	-35.0%	14.5%	-2.9%	-21.5%	1.9%
Cc1c(O)nc(SC2CC(=O)N(c3cc(Cl)cc(Cl)c3)C2=O)[nH]c1=O (centres undefined)	x	x	x	24.8%	-11.2%	x
CN(C/C=C/c1ccccc1[N+](=O)[O-])Cc1ccccc1	-8.5%[0.501 µM]	56.2µM*	-11.3%	u	28.2µM*	x
COc1ccccc1NC(=S)NNC(=O)c1ccccc1Br	35.5µM*	-7.1%	-9.1%	18.9%	-4.3%	9.3%
C/C(=N\Nc1ccc(F)cc1F)c1cccs1	25.1µM*	27.5%	10.7%	x	x	3.7%
CC(=O)N1CCC2(CCCN(C(=O)Nc3cccc(C#N)c3)C2)CC1	-1.0%[12.7 µM]	x	10.7%	x	x	x
CN(CCC1CCCCO1)C(=O)CCc1nnc(Cc2c[nH]c3ccccc23)o1 (centres undefined)	79.4µM*	-14.6%	5.7%	35.3%	-7.6%	3.2%
COc1cccc(C2C(C(=O)c3ccco3)=C(O)C(=O)N2CCCN2CCOCC2)c1OC (centres undefined)	x	x	x	34.4%	-7.0%	x
CCOC(=O)c1c(-c2ccc(C)cc2)csc1NC(=O)c1cc2ccccc2oc1=O	3.4%[0.501 µM]	39.8µM*	u	15.0%	-5.0%	13.5%
O=C(CSc1cccc[n+]1[O-])N1CCc2ccccc21	56.2µM*	0.4%	10.5%	32.2%	-2.0%	8.6%
CCc1n[nH]c(=S)n1/N=C/c1ccc(-c2ccc(Br)cc2)o1	x	x	x	49.8%	-14.7%	x
O=C(CN1CCCc2ccccc21)NCc1ccccc1Cl	44.7µM*	-38.7%	-0.1%	1.0%	-35.8%	5.5%
O=C(Nn1c(-c2ccncc2)nc2ccccc2c1=O)c1ccc([N+](=O)[O-])cc1Cl	2.3%	-17.5%	18.4%	9.9%	-8.3%	0.6%
Cc1cccn2c(=O)cc(COc3cccc(NC(=O)Nc4cccc(Cl)c4)c3)nc12	-1.6%[59 µM]	4.6%	x	35.3%[57 µM]	4.5%	2.7%
CN(C)CCCn1c(=O)n(CCc2ccccc2)c(=O)c2c3c(sc21)CCCCC3	-78.6%	u	9.8%	-14.3%	56.2µM*	5.6%
COc1ccc(NC2=C(C(C)=O)C(c3ccc(OC)cc3)C(C(C)=O)C(C)(O)C2)cc1 (centres undefined)	u	-21.4%	6.8%	-12.3%	-5.3%[11.4 µM]	2.4%
COc1ccc(S(=O)(=O)Nc2ccc(-n3cnnn3)cc2)cc1Br	56.2µM*	-5.7%	x	25.5%	-5.8%	2.0%
O=C(N/N=C/c1ccncc1)c1ccccc1[N+](=O)[O-]	9.7%[59 µM]	-16.2%	2.6%	39.2%	-6.1%	4.9%
NS(=O)(=O)OCCCc1ccc(C(F)(F)F)cc1	x	6.0%	6.8%	41.1%	-13.8%	x
COc1ccc(C(=O)CSc2nnc(CNC(=O)c3ccccc3)o2)cc1	3.1%	u	17.3%	41.0%	-3.2%	3.4%
CC(C)(C)[C@@H]1C=C(C(=O)O)[C@H](c2ccc(Cl)cc2)N1S(=O)(=O)c1ccccc1	x	x	x	61.4%	-13.8%	2.6%
COc1ccc(N2CCN(C(=O)c3ccc(Cl)c(S(=O)(=O)N4CCOCC4)c3)CC2)cc1	x	x	x	1.5%	-22.5%	x
O=c1c2cc(Br)ccc2[nH]c(=S)n1Cc1ccccn1	7.94µM*	-3.6%	8.9%	47.2%	-8.1%	5.4%
CCCCC(=O)Nc1c(O)c2ccccc2[nH]c1=O	u	2.9%	9.6%	37.8%	0.6%	-2.3%
CCCC(=O)Nc1nnc(-c2ccco2)s1	-6.4%[12.7 µM]	-14.3%	31.6µM*	32.5%	-12.2%	0.0%
SMILES	G9a block	BAZ2B block	Sfp inh	HP1b chromo inh	JMJD2A Tudor inh	TDP1 block
O=C(NCc1ccco1)C(=O)NCC1OCCN1S(=O)(=O)c1cc(F)ccc1F (centres undefined)	x	u	2.7%	6.5%	-26.6%	-9.3%
COC(=O)C1=C(C)NC(=O)/C1=C\c1cc(C)n(-c2cc(C)cc(C)c2)c1C	-14.7%[12.7 µM]	44.7µM*	-12.4%	-59.6%	56.2µM*	9.8%
COc1ccc(CN2CCN(c3ccccn3)CC2)c(OC)c1C	x	50.1µM*	u	u	56.2µM*	1.2%
CCOC(=O)N1CCC(N2CCN(S(=O)(=O)c3ccc(OC)cc3)CC2)CC1	u	-9.8%	4.1%	-11.2%	17.8µM*	8.3%
Cn1c(=O)c2c(n(Cc3ccccc3)c1=O)NC(=O)C2CC(=O)O (centres undefined)	44.7µM*	-3.6%	1.5%	49.6%	-6.3%	5.1%
Cn1c(SCc2ccccc2)nccc1=O	x	x	x	26.0%	-7.5%	x
CCOC(=O)N1CCN(C(=O)c2ccc(OCC)cc2)CC1	x	-9.8%	-17.6%	27.7%	-7.9%	2.8%
O=C(NNS(=O)(=O)c1ccc(Cl)cc1)c1sccc1-n1cccc1	u	-35.6%	4.8%	-4.3%	12.6µM*	9.9%
COc1cc(C(=O)OCC(=O)N2CCCC2)cc2c1OCCO2	4.8%[12.7 µM]	3.1%	x	27.8%	-10.1%	0.9%
CCOc1ccc(-c2cc3nc(C4CCN(C(=O)OC(C)(C)C)CC4)c(C(=O)Nc4ccc(C)c(F)c4)cn3n2)cc1	10.6%[59 µM]	-10.4%	x	45.2%	-4.3%	-1.3%
COc1ccc(CN2C(=O)N(c3ccc(C)cc3)C(=O)C2CC(=O)Nc2ccccc2)cc1OC (centres undefined)	-22.1%[59 µM]	-10.4%	x	28.8%	-13.6%	-3.8%
COc1cc(C2/C(=C(\O)c3ccc4c(c3)OCCO4)C(=O)C(=O)N2Cc2ccco2)cc(OC)c1OC (centres undefined)	50.1µM*	-36.2%	u	12.2%	-15.8%	-0.5%
Cc1cccc(NC(=O)c2cc(-c3ccccn3)nc3ccccc23)c1C	u	-27.3%	1.6%	-7.2%	-32.6%	0.0%
Cc1cccc(C)c1NC(=O)CSc1nnc(NC(=O)CN2CCOCC2)s1	7.3%[0.0925 µM]	u	-17.1%	11.2%	89.1µM*	2.1%
COc1nc(N(C)S(=O)(=O)c2ccc(C)cc2)nc(C)c1Br	13.0%[0.501 µM]	6.7%	-6.6%	31.1%	-1.4%	x
CCN(C(=O)CSc1nnnn1-c1ccccc1)c1c(N)n(Cc2ccccc2)c(=O)[nH]c1=O	12.6µM*	-5.9%	-19.5%	36.4%	-13.4%	1.1%
Cc1ccccc1NC(=O)CNc1ccccc1C(=O)NCc1ccco1	39.8µM*	-25.6%	-4.1%	19.2%	-29.5%	0.0%
Cc1cc(C)nc(N/N=C/c2ccccc2OCC(=O)O)n1	-4.0%[2.33 µM]	1.6%	6.31µM*	0.3%	2.51µM*	x
Cn1c(=O)c2nc(NCc3ccccc3)sc2n(C)c1=O	x	x	x	26.3%	-2.8%	x
COC(=O)c1nnc(C(=O)NCc2ccccc2)c2[nH]c3ccc(OC)cc3c12	x	x	10.0%	x	x	8.1%
O=C(CCS(=O)(=O)c1ccc(F)cc1)Nc1nc(-c2ccccn2)cs1	u	u	-11.2%	23.2%	5.4%	-0.7%

Source: PubChem BioAssay (National Center for Advancing Translational Sciences (NCATS))
